A selection: hits, their analogues and other compounds. The true share with any hit is near 12%.
BAZ2B inh = inhibitors of human BAZ2B bromodomain; AID 504333; Q9UIF8; Potency, µM (top dose mostly 114 µM), without a hit: at the top dose activity change, negative = inhibition, usual class: inhibitors; AlphaScreen BAZ2B-H3K14Ac peptide displacement; actives 4.4% (n = 360,000); further: on the % scale 0 is the no-effect control and ±100 the full control effect; nearly all actives have a fitted effect of over 60% in size
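Inhibition is scored as reduced AlphaScreen emission. The BAZ2B/b-H3(5-23)K14Ac complex (50 nM each) in PBS pH 7.4, 0.01% Tween-20 meets compound (up to 110 uM) for 30 min at RT before bead addition.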
G9a block = blocks human histone lysine methyltransferase G9a; Potency, µM (top dose mostly 102 µM), inactives show at the top dose activity, negative = inhibition, hits mostly inhibitors; AID 504332; actives 8.8% (n = 350,000); G9a H3K9 monomethylation, AlphaScreen, 2 h; further: on the % scale 0 is the no-effect control and ±100 the full control effect; nearly all actives have a fitted effect of over 75% in size
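G9a (20 nM) preincubated 15 min RT with compounds, then 500 nM biotinylated H3K9 peptide and 20 uM SAM added; 2 h RT reaction. Monomethyl-H3K9 product detected by AlphaScreen with anti-H3K9me1 antibody, streptavidin donor and anti-rabbit IgG acceptor beads.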
Sfp inh = inhibitors of Bacillus subtilis Sfp phosphopantetheinyl transferase. Potency, µM, for inactives: largest response in the series, negative = inhibition, actives largely listed as inhibitors. Biochemical Sfp PPTase activity, qHTS. actives 3.5% (n = 310,000). Q9F4F7;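 further: the enzyme is Sfp with the accession as filed and its product quenches rhodamine fluorescence; 0% = enzyme reaction without inhibitor and -100% = no enzyme wells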
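After 15 min at room temperature with compound, 15 nM Sfp received 5 uM rhodamine-CoA plus 12.5 uM BHQ-2-ybbR (50 mM Hepes pH 7.6, 10 mM MgCl2). Rate came from the fluorescence difference over 30 min, ex 525/em 598 nm.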
HP1b binding inh = inhibitors of HP1-beta chromodomain binding to methylated histone tails. actives 0.56% (n = 390,000). AID 540317. P83916. Potency, µM (series often up to 114 µM), for inactives: top-dose activity change, negative = inhibition, usual class: inhibitors. AlphaScreen HP1-beta / biotin-H3K9me3 peptide binding; further: nearly all actives have a fitted effect of over 70% in size
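HP1-beta protein (50 nM final) preincubated 30 min at room temperature with biotinylated H3(1-18)K9me3 peptide (50 nM) in PBS pH 7.4, 0.01% Tween-20, then compound added for 30 min. AlphaScreen streptavidin donor/nickel chelate acceptor beads (10 ug/mL final), 30 min dark, luminescence read.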
JMJD2A Tudor inh = inhibitors of human JMJD2A Tudor domain; O75164; AlphaScreen JMJD2A-Tudor / H3K4me3 peptide binding; Potency, µM (doses to about 114 µM), for the others: top-dose activity change, negative = inhibition, usual class: inhibitors; actives 4.4% (n = 390,000); further: on the % scale 0 is the no-effect control and ±100 the full control effect; nearly all actives have a fitted effect of over 50% in size
An asterisk follows results filed as active; ? = inconclusive; · = no result given; [ ] = dose if it differs, or a comment. The call rests on the fitted dose curve; in most records, active means well fitted curve in the direction sought with a large enough effect; inconclusive means small, poorly fitted or top-dose-only effect, or another doubt; inactive means no such curve, though single readings can be large; an effect the other way counts as inactive or inconclusive. Potency means the concentration at half of the fitted maximal effect.

SMILES	BAZ2B inh	G9a block	Sfp inh	HP1b binding inh	JMJD2A Tudor inh
Cc1cccc(NC(=O)CSc2ncnc3nc[nH]c23)c1C	-34%	45µM*	17%	33%	-30%
O=C(C=C1CCN(c2ncc(C(F)(F)F)cc2Cl)CC1)NNC(=O)Nc1ccc(Cl)cc1	4%	-4%	6%	21%	-3%
O=C(Nc1ccc2nccnc2c1)Nc1ccccc1Cl	-13%	?	?	22%	20µM*
CCOC(=O)c1sc(NC(=O)CNCc2ccccn2)c(C(=O)OCC)c1C	28µM*	·	9%	9%	?
COc1ccc(-c2cn3ccccc3n2)cc1	-14%	2%	12%	16%	-26%
CC(C)Nc1nc(NC(C)C)nc(C(N)=O)n1	50µM*	3%[12.7 µM]	8%	1%	-34%
CCN(C(=O)CN1CCc2ccccc21)c1c(N)n(Cc2ccccc2)c(=O)[nH]c1=O	-16%	28µM*	-3%	43%	-17%
CCOc1ccc(CCNC(=O)Cn2nc(CC)n3c(cc4ccccc43)c2=O)cc1	-11%	-4%[59 µM]	·	35%	-8%
C=CCn1c(CCC(O)COCCC)n[nH]c1=S (stereo unspecified)	-27%	-34%	-3%	26%	22µM*
CC(C)(C)c1ccc(C(=O)NC(=S)NNC(=O)COc2ccccc2)cc1	?	25µM*	-19%	-18%	?
O=c1cc(O)n(-c2ccc(Cl)cc2)c(=S)[nH]1	-2%	10µM*	50µM*	41%	-16%
C#CCOCCOCCOCCNc1nc(N2CCN(C(=O)CCCCCCCCCCNC(=O)Cn3cc(C[C@@H](C)O)nn3)CC2)nc(N2CCN(C(=O)CCCCCCCCCCNC(=O)[C@@H](CCSC)n3cc(CCO)nn3)CC2)n1	4%	1%[2.33 µM]	·	33%	-25%
COc1ccccc1C1CC(=O)Oc2cc3c(cc21)OCO3 (stereo unspecified)	·	35µM*	-18%	·	·
O=[N+]([O-])c1ccccc1N/N=C\c1ccccc1Cl	-10%	-4%[59 µM]	8%	1%	-19%
CCOC(=O)Cn1c(=O)n(CC2CCCO2)c2nc(-c3ccccc3OC)nc(C(N)=O)c21 (stereo unspecified)	-13%	9%[59 µM]	·	12%[57 µM]	-21%
CC(=O)n1c2ccccc2c2nc(NC(C)C)sc21	50µM*	?	?	?	50µM*
N#C/C(=C\c1coc2ccc(O)cc2c1=O)C(=O)Nc1nc2ccccc2s1	?	?	-29%	?	63µM*
O=C(Cn1cnc2ccccc2c1=O)Nc1nc2ccccc2s1	6%	45µM*	-12%	12%	-8%
N#CC1=C(N)NC(SCC(=O)c2ccc(Br)cc2)=C(C#N)C12CCCCC2	?	40µM*	5%	?	?
CCOC(=O)[C@H](Cc1ccc(O)cc1)NC(=O)c1ccccc1	·	·	4%	·	·
O=C(COC(=O)C1(c2ccc(F)cc2)CCCC1)N1CCN(C(=O)c2ccco2)CC1	5%	8%	0%	28%	-16%
CCC1CCCCN1S(=O)(=O)c1ccc(C(=O)N(CCCN(C)C)c2nc3cc4c(cc3s2)OCO4)cc1 (stereo unspecified)	?	56µM*	-12%	-11%	?
COc1cn(CC(=O)Nc2cccc(C)c2)c(CN2CCCCC2)cc1=O	0%	1%[59 µM]	·	24%	1%
CCOc1cc(N2CCOCC2)c(OCC)cc1NC(=O)[C@H](C)N1C(=O)C2CC=CCC2C1=O (stereo partly specified)	-18%	-3%	18%	18%	-18%
C=CC(=O)N1C(=O)c2ccccc2S1(=O)=O	·	·	-15%	·	·
SMILES	BAZ2B inh	G9a block	Sfp inh	HP1b binding inh	JMJD2A Tudor inh
CCC(C)NC(=O)C1(O)c2ccccc2NC(=O)N1c1ccc(C)c(C)c1 (stereo unspecified)	-12%	23%	7%	66%	6%
Cc1c(NC(=O)C(C)OC(=O)/C=C/c2ccco2)c(=O)n(-c2ccccc2)n1C (stereo unspecified)	50µM*	?	-4%	45µM*	20µM*
COc1cc2nc(N3CCN(c4cc(C)ccc4C)CC3)nc(N)c2cc1OC	50µM*	50µM*	79µM*	-15%	?
CCOc1ccc(C2/C(=C(\O)c3ccc4c(c3)OCCO4)C(=O)C(=O)N2Cc2cccnc2)cc1OCC (stereo unspecified)	50µM*	·	-13%	-8%	-24%
Cc1c(N2C(=O)/C(=C3\C(=O)N(CC(=O)O)c4ccccc43)SC2=S)c(=O)n(-c2ccccc2)n1C	79µM*	·	?	5%	-20%
Cc1ccc(NC(=O)NNC(=O)C2CC(c3cccs3)=NO2)cc1 (stereo unspecified)	1%	51%	11%	39%	-16%
CCOC(=O)C1(CCOC)CCN(Cc2ccncc2)CC1	-3%	50µM*	18%	29%	-13%
Cc1ccc(-c2nnn(CC(=O)N(CC3CCCO3)C(C(=O)NC3CCCC3)c3ccc(F)cc3)n2)o1 (stereo unspecified)	-30%	3%[59 µM]	12%	21%	-12%
O=C(O)Cn1cc(/C=C/[N+](=O)[O-])c2ccccc21	-31%	56µM*	-13%	-6%	-23%[57.1 µM]
Nc1cc(C(=O)O)ccc1Sc1ccccc1C(=O)O	-33%	4.5µM*	16µM*	-8%	-32%
COc1ccc(-c2nc3c(n2O)CCc2c-3no[n+]2[O-])cc1	-32%	50µM*	14%	-4%	-11%[11.4 µM]
O=C1C(=O)N(CCCN2CCOCC2)C(c2ccc(F)cc2)/C1=C(\O)c1ccc2c(c1)OCCO2 (stereo unspecified)	-19%	45µM*	8%	49%	-8%
COc1ccc(NC(=O)C(CC(=O)O)Cc2ccccc2)cc1 (stereo unspecified)	0%	?	-6%	9%	-31%
Cc1ccc(NC(=O)COC(=O)c2ccc(S(=O)(=O)N3CCCC3)cc2)cc1	-1%	-31%	·	17%	-11%
CCOc1ccc(NC(=O)Cn2nc(C(N)=O)c3ccccc3c2=O)cc1S(=O)(=O)N1CCCC1	-34%	-110%[12.7 µM]	·	19%	-14%
COc1ccc(C2C=C(c3ccc(Cl)c(Cl)c3)Nc3ncnn32)cc1 (stereo unspecified)	-4%	-2%[59 µM]	·	51%	-19%
Cc1ccc(S(=O)(=O)N2CCN(CCOc3c(Cl)cccc3Cl)CC2)cc1C	-3%	13%[12.7 µM]	·	46%	-5%
CC1CCCCC1NCC#CCOc1ccc(Cl)cc1 (stereo unspecified)	50µM*	14µM*	-20%	?	20µM*
CN(C)c1ccc(S(=O)(=O)N2CCCCC2)cc1NC(=O)CN1C(=O)NC(C)(c2ccccc2)C1=O (stereo unspecified)	-38%	?	·	10%	-25%
COc1cc(OC)c(C2CC(=O)N3CN(c4ccccc4)CSC3=C2C#N)cc1OC (stereo unspecified)	25µM*	3.2µM*	3.2µM*	?	5.6µM*
COc1ccc(-c2nc(CS(=O)(=O)CC(=O)NCc3ccc4c(c3)OCO4)c(C)o2)cc1	-5%	·	-4%	38%	-14%
COc1ccccc1NC(=O)c1ccc(SCC(=O)NCc2ccccc2Cl)c([N+](=O)[O-])c1	-2%	-40%	-22%	19%	-8%
CCOc1ccc(NC(C)=O)cc1	0%	24%[21.5 µM]	5%	21%	-7%
CCOC(=O)c1c(NC(=O)c2cc(-c3ccc(Cl)s3)nc3ccccc23)sc(C(N)=O)c1C	-1%	-5%[59 µM]	4%	38%	-8%
CC(C)NCC#CCOc1ccc(Cl)cc1	?	7.9µM*	-25%	24%	45µM*
C=CCn1c(/N=C/c2ccc(OC)cc2)nc2ccccc21	-24%	-49%	6%	20%	-11%
COc1ccc(NC(=O)CN2CCN(C(=O)N3CCOCC3)CC2)cc1	1%	20%	0%	-13%	-2%

Bioassay records: PubChem, National Center for Advancing Translational Sciences (NCATS)
